For 69 compounds, INHIBITION results are on record in ChEMBL document CHEMBL4513216, “Probing the Open Global Health Chemical Diversity Library for Multistage-Active Starting Points for Next-Generation Antimalarials” (ACS Infect Dis, 2020).

Molecules are shown by their SMILES. Hit rate of the full screen: of about 69,000 compounds, about 8,600 (12%) showed an effect of 50% or more. Shown is part of a subset that was picked to be rich in strong results.

In the experiment the test system is Plasmodium berghei. Nature of the experiment: Screen against P. berghei liver stage (PbLuc), transformed with Luciferase, at 10uM. It is filed as functional, HepG2. The note with it: tested at 10 uM.
Consider `COCCNC(=O)c1cc(C)nc(C2CCN(C)CC2)n1`, for which the INHIBITION stood at -22.5%. As for `Cn1ncc2c(N3CCN4CCCCC4C3)nc(C3CCCC3)nc21` (centres undefined), the INHIBITION was -24.8%. For the compound `CCN(Cc1ccncc1)CC1(C)Cc2c(N)nc(N)nc2O1` (centres undefined), the INHIBITION was 14.27%. `Cc1ccc(NC2CCN(C(=O)c3cccc4c3ccn4C)CC2)nn1`: the INHIBITION is listed as 31.2%. As for `CC(C)c1noc(-c2ccc(NCC3CCCOC3)nc2)n1` (centres undefined), the figure is -118%.

Turning to `Cc1nccn1CCCN1CCC(c2nccn2CC2CCC2)CC1`, the INHIBITION was determined as 60.2%. As for `Cn1cc(CN2Cc3cn(C)nc3C(COCC3CC3)C2)cn1` (centres undefined), the figure is 34.6%; as for `CO[C@@H]1CCN(c2ncc(F)cn2)[C@H]1Cc1cnn(C)c1`, 28.4%; as for `COCCN1CCN(c2ccc(CN(C)C)cn2)CC1`, -14.3%. Turning to `CCOc1ccccc1C(=O)Nn1c(C)cc(C)cc1=O`, the INHIBITION is reported as 44.1%.

With `Cc1cc(C(F)(F)F)nn1CC(C)C(=O)Nc1cccnc1` (centres undefined), the INHIBITION is reported as 15.1%.

For the compound `Cc1ccc(-c2ncc(C(=O)N3CCCC(CCN)C3)c(O)n2)cc1` (centres undefined), the INHIBITION was 53.8%.

`NC(=O)c1ccc(NC(=O)Cn2cc(I)cn2)cc1`: the INHIBITION is 40%. As to `Cc1nc(C(Cc2ccsc2)NC(=O)CN2CCOCC2)sc1C` (centres undefined), the INHIBITION was determined as 30.45%. For `COCCS(=O)(=O)NC(C)c1ccc(-n2nc(C)cc2C)cc1` (centres undefined), the INHIBITION was 69.7%. Take `O=C(N1CCCC1)N1CCC2(CC1)C(=O)N(CC1CC1)c1ccccc12`: the INHIBITION is 23.5%. In the case of `COc1ccc(NS(=O)(=O)C=c2[nH]c(=O)n3cccc3c2=O)cc1Cl`, the INHIBITION was found to be 86.4%. Turning to `CC1=CC(C)(C)N(CN2C(=O)c3ccccc3C2=O)c2ccccc21`, the INHIBITION is on record as 44.6%. As for `COC(=O)CCCC(=O)N1CCCCC1c1ccc(F)cc1` (centres undefined), the figure is 34.1%. For `CN(C)C(=O)N1C[C@H]2CC[C@@H](C1)N(C(=O)CCCn1cncn1)C2`, the INHIBITION was determined as 6.8%. For `CNc1cc(C2CCCN2S(=O)(=O)c2cccc(F)c2)ccn1` (centres undefined), the INHIBITION was 2.71%.

As for `CN(CCNc1cc(N2CCCC2CO)ncn1)Cc1ccccc1` (centres undefined), the INHIBITION is -21.2%. As for `O=C(O)c1ccnc(-c2ccnc(NCCc3ccc(F)cc3)n2)c1`, the figure is 8.74%; as for `Cc1sc2nc(CCN)nc(N3CCS(=O)(=O)CC3)c2c1C`, 31.3%. For the compound `CCc1ccc(S(=O)(=O)N2CCN(CCn3ccnc3)CC2)cc1`, the INHIBITION was found to be 51.2%. As for `CC(C)n1nc(Cn2cccn2)c2c1CN(C1CCOC1)C2` (centres undefined), the figure is -12.1%; as for `Cc1nc(-c2ccc(F)cc2)cc(C2CCNCC2)n1`, 54.5%; as for `CCNC(=O)[C@@H]1C[C@@H](NC(=O)Cc2ccccn2)CN1CCCSC`, 41.8%. As to `COCCCN1CCN(CC2CCCO2)CC1` (centres undefined), the INHIBITION is on record as 17.5%. The result for `CC(NC(=O)CCCN(C)C)c1cn(-c2ccccc2)nn1` (centres undefined) reads 21.8%; that for `CCOCc1cnc2n1CCN(C(=O)c1ccccc1)C2C` (centres undefined), 57.5%; that for `CN1CCCN(C(=O)c2csc(-c3ccc(C(F)(F)F)cc3)n2)CC1`, 42.3%.

As for `NC(=O)c1cnn2c1NCC(CNCCOc1ccccc1)C2` (centres undefined), the INHIBITION is reported as -18.43%. Regarding `O=C(c1ccoc1)N1CCC2(CCCN(c3ncc(F)cn3)C2)C1` (centres undefined), the INHIBITION was 53%. For `COCCNC(=O)[C@H]1C[C@@H]2CCN(CCc3ccccc3)C[C@H]2O1`, the INHIBITION is recorded as 59%.

With `Cc1cc(C)cc(NCCC(=O)NC2CCN(C(=O)C3CC3)CC2)c1`, the INHIBITION is on record as -18.3%. Regarding `Cn1ccc(CN2CCC(Oc3ccccc3)CC2)cc1=O`, the INHIBITION was 25.6%. On to `COCCN1CCC2(CCCN(c3ncc(F)cn3)C2)C1` (centres undefined), for which the INHIBITION was 24.9%. As to `CN(C)C(=O)CN1CCOCC2(CCN(c3ncc(F)cn3)CC2)C1`, the INHIBITION came to -3.26%. The result for `Cc1[nH]nc(CCC(=O)NCC2CCN(C3CCCCC3)C2)c1C` (centres undefined) reads -57.5%; that for `Cc1ccc(F)c2c1N(C(=O)Cc1c(C)nn(C)c1C)CCC2`, -19.1%; that for `Cc1ccc(C)c(-n2ncc(C(=O)N(C)CCc3ccccn3)c2N)c1`, -3.33%. As for `COc1cc2c(cc1CNC(=O)Cc1cc(C)[nH]n1)OC(C)C2` (centres undefined), the INHIBITION is 46.6%. With `O=C(Cc1ccccc1)N1CCC2(CCN2Cc2ccc(F)cc2)C1` (centres undefined), the INHIBITION is 1.34%. As for `CCOC[C@]12COC[C@H]1CN(Cc1ccc(F)c(F)c1)C2`, the figure is 10.4%. Take `Cc1nc(CN2CCc3ncnc(-c4ccc(F)cc4)c3CC2)cs1`: the INHIBITION is on record as 15.4%. `O=C1CC(N(C(=O)c2ccc(F)c(F)c2)C2CC2)C(=O)N1` (centres undefined): the INHIBITION turned out to be 15.3%. In the case of `COCC(C)N(C)C(=O)NC1CCN(c2ncccn2)CC1` (centres undefined), the INHIBITION stood at 52.2%.

`CC(C)[C@H](NS(C)(=O)=O)C(=O)NCc1cc(-c2ccco2)nn1C`: the INHIBITION is 54.5%. As for `CCN(CC)c1ncc(Cl)c(C(=O)NC2CC2)n1`, the figure is 57.3%; as for `CC(=O)NCC(=O)N1CCN(Cc2cccnc2)c2ncccc2C1`, -14%.

In the case of `O=c1cc(N2CCCCC2)cnn1Cc1noc(C2CCCO2)n1` (centres undefined), the INHIBITION is on record as -27.1%.

Take `CCc1noc(CN2CCCC2c2noc(C3CC3)n2)n1` (centres undefined): the INHIBITION was found to be 27.4%. The result for `CCCc1cc(N2CCC(Cc3cccc(C(N)=O)c3)C2)nc(C)n1` (centres undefined) reads 5.67%. As for `COc1coc(CN2CCCC(CCc3c(F)cccc3F)C2)cc1=O` (centres undefined), the INHIBITION worked out at 56.3%.

Take `COc1ccc(CNC(=O)N(C)CC(C)(C)O)cc1OC`: the INHIBITION came to 46.6%. As to `C[C@@H]1CN(c2ccc(C#N)cn2)CC[C@@]1(O)C1CCOCC1`, the INHIBITION is recorded as 24.76%. `COCCC(=O)N1CCCC1c1nc(O)cc(C(C)C)n1` (centres undefined): the INHIBITION stood at 23.2%. As for `CCS(=O)(=O)N1Cc2nccn2CC(Cn2cncn2)C1` (centres undefined), the figure is 20.6%; as for `c1cncc(N2CCOC3(CCCN(c4nncs4)C3)C2)c1` (centres undefined), 26.3%; as for `COCCN1CCC(NCc2cccc(C)c2)C1` (centres undefined), 15.6%. Take `Cc1ccc(N2CC3(COCCN(Cc4cnn(C)c4)C3)OCC2=O)s1` (centres undefined): the INHIBITION came out at 31.7%. As for `CN(C)c1cccc(C(=O)N2CCCSCC2CN2CCCC2)c1` (centres undefined), the INHIBITION is on record as 11%. For `O=S(=O)(C1CC1)N1CCO[C@@H]2CN(Cc3cccs3)C[C@@H]2C1`, the INHIBITION came out at -23.4%. Take `CC(=O)OC1CN(c2nc3c(Cl)cccc3s2)C1`: the INHIBITION was found to be -56.7%. On to `CC1(C)Cc2ccccc2-c2nc(NCCCO)[nH]c(=O)c21`, for which the INHIBITION is listed as 45.8%. As to `CO[C@H]1CCN(C(=O)c2cc(C)on2)[C@H]1Cc1ccncc1`, the INHIBITION was -15.9%.

Take `Cc1nc(CN2CCN(C)C(=O)C23CCN(CC2CCCC2)CC3)cs1`: the INHIBITION is 49.4%. The result for `CCNC(=O)C(C)NC(=O)Nc1ccccc1SC(F)(F)F` (centres undefined) reads 65%.
